Data published in ChEMBL document CHEMBL4513216, “Probing the Open Global Health Chemical Diversity Library for Multistage-Active Starting Points for Next-Generation Antimalarials” (ACS Infect Dis, 2020).
Among all 69,000 compounds or so, about 8,600 (12%) showed an effect of 50% or more. Only a selection was taken, and strong results are over-represented in it overall.

System: Plasmodium berghei
Assay: Screen against P. berghei liver stage (PbLuc), transformed with Luciferase, at 10uM
Assay type: functional, HepG2
Conditions: tested at 10 uM

Structure (SMILES) | INHIBITION [%]
Cc1occc1C(=O)NCC(=O)NCCOc1ccc2c(c1)CCC2 | 42.3
CN1[C@H](CN2CCCC2)C[C@@H]2CN(C(=O)Cc3cccs3)CC[C@@H]21 | 49.1
COCCN(C)c1cnn(C)c(=O)c1Br | 17.5
CN(C)c1nc2c(c(N3CCC4(CC3)CNC(=O)C4)n1)CCCC2 | 84.5
O=C(N1CCCCC1)N1CCCC1c1nnc2n1CCNC2 (stereo not given) | 36.6
O=C(c1ccncc1F)N1CCCC1c1nc(-c2ccccc2)n[nH]1 (stereo not given) | 16.8
Cc1noc([C@@]23CCO[C@@H]2CCN(CC2CCOCC2)C3)n1 | 17.3
Cc1csc(NC(=O)CN(C)CC2CCCN2c2cccnn2)n1 (stereo not given) | 48.5
CC(C)COc1cncc(NCC(O)c2ccco2)n1 (stereo not given) | 20.8
Cc1cccn2c(NC(C)(C)C)c(C3CCN(C(=O)C4CC4)CC3)nc12 | -4.49
Cc1nc2cc(=O)[nH]n2c(C)c1CC(=O)Nc1cnn(C(C)(C)C)c1 | 49.6
Nc1nc2c(c3c1C(=O)NC3=O)CCCC2 | 70.7
CCn1ccnc1CN(C)c1cc(C2CC2)ncn1 | 52.6
O=C(CCn1c(=O)oc2ccccc21)NCC(O)c1ccc(F)c(F)c1 (stereo not given) | -12.5
CC(C)CNc1nc2c(cc1C(=O)NCC1CC1)CCNCC2 | 94.5
Cc1cn2nc(N3CCN(Cc4nc(C(C)C)no4)CC3)sc2n1 | 42
CN(C(=O)Cn1nnnc1C(C)(C)C)c1ccccc1 | 50.8
COc1ccc(C(O)CNC(=O)NCCc2csc(C)n2)cc1 (stereo not given) | 44.1
CN1CCC(c2cccc(Cc3ccccc3)n2)CC1 | 82.7
COCCn1ccc(=O)c(OCC(=O)Nc2ccccc2)c1C | -93.2
CN(C)CC(O)Cn1cc(NCc2ccc(Br)cc2)cn1 (stereo not given) | 33.1
CC(C)NC(=O)CS(=O)(=O)Cc1coc(-c2ccc(F)cc2)n1 | 33.8
OC(CN1CCN(CC2CCCCC2)CC1)c1ccccc1 (stereo not given) | 93.8
NC(=O)C1CN(c2ccc(Br)cn2)CCO1 (stereo not given) | 69.7
O=C(OCC1CCCN(C(=O)c2ccccc2)C1)c1cscn1 (stereo not given) | 10.6
Cn1cc(C(=O)NCc2cn3c(n2)CN(CC2CCOCC2)CC3)cn1 | 9.54
CC(CNC(=O)c1cn(-c2ccccc2)nn1)Cn1cccn1 (stereo not given) | 20.2

Structure (SMILES) | INHIBITION [%]
CN(C)Cc1nc(C(=O)N2CCCC(COc3ccc(F)cc3)C2)cs1 (stereo not given) | 15.7
O=C(Cc1cccc(Cl)c1)N[C@@H]1CCNC[C@H]1O | 0.547
COc1ccc(CNCc2ccnc(N3CCOCC3)c2)c(OC)c1 | 29.6
CC(C)CNC(=O)CNc1c(NCc2ccccn2)c(=O)c1=O | -8.8
Cc1cc(C(F)(F)F)nn1CC(C)C(=O)Nc1cccnc1 (stereo not given) | 15.1
O=C(COCc1ccccc1Cl)N1CCN(c2ncccn2)CC1 | -133
COC(=O)Cn1c(=O)[nH]c2cn(-c3ccc(Br)cc3)c(=O)n21 | -38.6
CC(C)(C)c1n[nH]cc1CN1CCc2nc3ccsc3c(=O)n2CC1 | 50.6
O=C(CN1CC(n2cccn2)C1)NCCCN1CCCC1=O | 28.8
O=C(COC1CCCC1)N1C[C@@H]2COC[C@]2(COc2cccnc2)C1 | 40.3
CCc1noc(CN(CC)C(=O)C2CC(=O)N(Cc3ccncc3)C2)n1 (stereo not given) | 53.2
NC(=O)CN1C[C@@H](c2ccccc2F)[C@@]2(CCCCC(=O)N2)C1 | 21.95
COc1ccc(Cl)c(-c2noc3ncn(CCC(=O)O)c(=O)c23)c1 | 25.9
COc1ccc(-c2ccccc2CN)c(OC)c1 | -58
O=C(c1cnccn1)N1CCCC2(COCCN(CC3CC3)C2)C1 (stereo not given) | 37
CCc1ccc2ncn(Cc3ncc[nH]3)c(=O)c2c1 | 15.2
CCN(CCO)Cc1cn(-c2cccc(F)c2)nc1-c1ccc(C)o1 | 25.7
C[C@@H]1CN(Cc2ccccn2)C[C@]12CCN(Cc1cccnc1)C2=O | -38.1
Cc1nc(N2CCCC2)nc2c1CCN(C(=O)NC1CCCC1)CC2 | -6.23
COc1ccc(-c2cc(C(=O)NCCn3ccnc3)n(C)n2)cc1 | -5.8
c1nc(CCC2CCCN2)cc(N2CCCCCC2)n1 (stereo not given) | 5.11
Cc1nn(C)c(C)c1CC(=O)N1CCC(Nc2cccnn2)CC1 | 53.5
O=C(c1ccnnc1)N1C[C@H]2CCC[C@@]2(COCc2ccccn2)C1 | 31.1
CCn1cc(S(=O)(=O)N2CCC(C)CC2)c(C)n1 | 4.35
Cc1ccc2c(n1)N(Cc1cccnc1)CCN(C(=O)C1CC1)C2 | 31.1
COC(=O)[C@H]1C[C@@H](O)CCN1S(=O)(=O)c1ccc(F)cc1F | 34.2
CN(C(=O)Cc1coc(-c2cccs2)n1)C1(C#N)CCC1 | 27.9

Structure (SMILES) | INHIBITION [%]
CCC(C)N(Cc1cccnc1)C(=O)c1ccc(NS(=O)(=O)CC)cc1 (stereo not given) | 18.8
CC(C)c1cc(C(=O)NCCc2nc3c(s2)CCC3)n(C)n1 | 89.6
N#CCCN(CCC#N)C(=O)CN(C1CC1)C1CCc2ccccc21 (stereo not given) | -40.5
O=S(=O)(NCCCN1CCCC1)c1cc(F)cc(F)c1 | 71.3
Cc1ccc2nc(C(=O)N3C[C@@H](C(=O)O)[C@H](c4ccccc4)C3)cn2c1 | -46
CC(=O)c1ccc(CNC(=O)c2cc(C)nn2C)nc1C | -34
Cn1c2c(c(=O)n1C)CN(C(=O)c1cccc(F)c1)CCC2 | 46.6
CCSc1ccc(C(=O)N2CCCCC2C(=O)NC(C)(C)C)cn1 (stereo not given) | 29.7
Cc1ccccc1CC1(CO)CCCN(c2ncnc3sccc23)C1 (stereo not given) | 87.9
c1coc(COCc2ncn3c2CN(Cc2cccs2)CCC3)c1 | 56.7
CC(=O)N1CC[C@H]2OCC[C@@]2(C(=O)NCCc2ccccn2)C1 | 3.81
O=C(c1csnn1)N1CCc2[nH]nc(COc3cccc(Cl)c3)c2C1 | 73
CN(C)C(CNC(=O)NCCc1cccc(O)c1)c1ccco1 (stereo not given) | 41.4
O=C1COC2(CCN(Cc3cccnc3)CC2)CN1 | 18.2
Cn1cnc(S(=O)(=O)N2CCCC2c2cnccn2)c1 (stereo not given) | 22
Cc1cnn(CC2CCCN2Cc2nccn2C)c1 (stereo not given) | 41.2
CCCc1nn(Cc2csc(CC)n2)c(=O)o1 | 61
CCc1ncc2c(n1)CN(C(C)C(=O)Nc1ccc(Cl)cn1)CC2 (stereo not given) | 48.2
CC(C)N(CC(N)=O)Cc1csc(-c2ncccn2)n1 | -16.8
CC(C)n1ncc2cc(NC(=O)N3CCSCC3)cnc21 | 11.2
O=C(CC1CC1)N1CCN(Cc2cccnc2)c2ncccc2C1 | 0.618
Cc1cnc(CN(Cc2cccc(O)c2)CC2CC2)cn1 | 65.9
COC(=O)c1cccc(CN(C)C(C)c2ccccn2)c1 (stereo not given) | 14.8
O=C(c1nn[nH]c1Nc1ccc(Cl)cc1)N1CCCCCC1 | 72
CCc1ccc(C(=O)NCC2CCCN2CC)o1 (stereo not given) | 31.2
Cc1nc(C(=O)N2CCN(S(C)(=O)=O)CC2)c(-c2ccccc2Cl)s1 | 23
CN1C(=O)CCC12CCC(NC(=O)NCc1cccnc1)CC2 (stereo not given) | 28.5

Structure (SMILES) | INHIBITION [%]
CC(Nc1cccc2c1OCCO2)C(=O)Nc1cccc(C#N)c1 (stereo not given) | 8.12
Cc1cccc(NC(=O)C2CSc3ncc(C)c(=O)n3C2)n1 (stereo not given) | 6.83
CCC(C)N(Cc1cnc(NC(C)C)nc1)Cc1ccsc1 (stereo not given) | 30.4
NC(=O)c1cn[nH]c1NC(=O)c1ccc2c(c1)OCO2 | -16.4
CN1CCC(Nc2ccc(F)cc2OCC(F)(F)F)C1=O (stereo not given) | -0.378
COC(=O)c1ccc(-c2ccc(/C=C3\C(=O)NC(=N)N3C)o2)cc1 | 34.2
COc1ccc(NC(C)=O)cc1S(=O)(=O)Nc1ccon1 | 35.7
O=C(NC1(c2nccs2)CCCC1)c1[nH]nc(C2CC2)c1Cl | 56.6
COc1cnc(C2(O)CCN(C(=O)c3ccncc3)CC2)c(OC)n1 | 37.5
Cc1cn2c(n1)C(CNCC1=Cc3cc(Cl)ccc3OC1)CCC2 (stereo not given) | 90.2
CS(=O)(=O)NC1CCCN(C(=O)c2cccnc2)C1 (stereo not given) | -16
CC(C)c1noc(CCC(=O)NC2CCS(=O)(=O)C2)n1 (stereo not given) | -12.2
Cc1ccc(F)cc1NC(=O)c1[nH]ncc1Br | 11.7
CCCn1ncc(C(=O)N(CCOC)Cc2c(C)nn(CC)c2C)c1C | -89.3
O=C(CCc1cc2n(n1)CCCN(CCc1ccccc1)C2)NC1CC1 | 24.1
CCNC(=O)[C@@H]1C[C@@H](NC(=O)c2ccc(C)s2)CN1Cc1ccccn1 | 18.9
c1ccc(CCCN2CCCN(c3ncnc4[nH]ccc34)CC2)cc1 | 52.7
Cc1nc(CN2CCN(CCOc3ccc(C(C)C)c(C)c3)CC2)no1 | 25.1
Cn1ccc(C(=O)NCc2cccc(Cn3ccnc3)c2)cc1=O | 31.4
CN1CCC2(CC1)C(=O)N(c1cccnc1)c1ccc(F)cc12 | -45.8
Fc1ccc(C2(CNCCc3cccs3)CCOC2)cc1 (stereo not given) | 63.1
Cc1noc(C)c1CN1CCC(c2ccnn2CCO)CC1 | -43.5
Cc1cccnc1NCCNC(=O)C1CCN(Cc2ccco2)CC1 | 48.4
COc1ccc(OC)c(CN2CCN(Cc3cscn3)CC2)c1 | 1.06
